# Screens: PubChem, National Center for Advancing Translational Sciences (NCATS)
# HT1080 IDH1KD tx = toxicity to HT-1080 IDH1 knockdown cells (counter line); HT-1080 IDH1 knockdown viability, ATP luminescence, 48 h; Potency, µM (series often up to 46.1 µM), inactives show at the top dose activity, negative = toxicity, most hits filed as cytotoxic; 2% of 360,000 active; AID 686971;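 further: 0% = DMSO wells and -100% = cell-free medium wells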
#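 Knockdown cells (IDH1KD HT-1080) received compounds 2 h after plating at 750 cells/well and were kept 48 h at 37 °C in 5% FBS RPMI. A CellTiter-Glo luminescence read gave % activity for curve fitting.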
# SW480 rerep = DNA re-replication induction in SW480 cells; 1.8% of 340,000 active; Potency, µM (top dose mostly 46.1 µM), for inactives: at the highest dose re-replication activation, most hits filed as activators; AID 624297; SW480 DNA re-replication, Hoechst DNA content imaging, 48 h; further: % of control where 0% means no effect; nearly all actives have a fitted effect of over 55% in size
#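 Readout is total intensity of Hoechst-stained nuclei, excited at 405 nm and collected at 500-530 nm. Compound treatment lasted 48 hr at 37 C in 5% CO2 before staining.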
# KB-V1 cytotox = kills drug-selected multidrug resistant KB-V1 cells; KB-V1 MDR cells viability, CellTiter-Glo, 72 h; Potency, µM (highest dose often 46.1 µM), hits mostly cytotoxic; 3.4% of 400,000 active; AID 1347076; further: on the % scale 0 is the no-effect control and ±100 the full control effect; nearly all actives have a fitted effect of over 60% in size
#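 Following 72 h at 37 degrees C with compound, KB-V1 cell viability was read by CellTiter-Glo luminescence, medium being phenol-red-free DMEM plus 10% FBS; concentration-response parameters came from normalized, curve-fitted qHTS data.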
# MCF10A rereplic = induces DNA re-replication in MCF 10a normal breast cells; AID 624296; MCF 10A DNA re-replication, Hoechst nuclear intensity, 48 h; 2.9% of 350,000 active; Potency, µM (series often up to 46.1 µM), inactives show at the top dose activity, positive = re-replication, actives largely listed as activators; further: % of control where 0% means no effect; nearly all actives have a fitted effect of over 50% in size
# HT1080NT lethal = kills 2HG-producing HT-1080-NT fibrosarcoma cells; AID 686970; HT-1080-NT fibrosarcoma viability, CellTiter-Glo ATP luminescence, 48 h; 1.6% of 360,000 active; Potency, µM (doses to about 46.1 µM), without a hit: at the highest dose activity, negative = less viability, hits mostly cytotoxic;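 further: NT is the 2HG producing partner of a matched IDH1 knockdown line; 0% = DMSO-treated cells and -100% = media-only wells without cells; nearly all actives have a fitted effect of over 55% in size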
#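 Viability by CellTiter-Glo luminescence after 48 h compound exposure at 37C of HT-1080-NT cells (750/well, RPMI, 5% FBS). % activity scaled between DMSO wells and medium-only wells, then curve-fitted and categorized by curve class.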
# KB-3-1 cytotox = KB-3-1 parental cell cytotoxicity | Potency, µM (titrated, usually from 46.1 µM), usual class: cytotoxic | 1.4% of 400,000 active | KB-3-1 viability, CellTiter-Glo ATP luminescence, 72 h | AID 1347075; further: on the % scale 0 is the no-effect control and ±100 the full control effect; nearly all actives have a fitted effect of over 60% in size
#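 Multi-concentration cytotoxicity screen in KB-3-1 cells grown in DMEM lacking phenol red with 10% FBS. After 72 h at 37 °C with compound, ATP-dependent luminescence was recorded.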
# Starred values were filed as active, the others as inactive; i = inactive; ? = inconclusive; · = no result shown; ! = a repeat was not active; [ ] = remark or other dose. An excerpt weighted towards active compounds, which were near 7.9% of everything screened. The call rests on the fitted dose curve; in most records, active means well fitted curve in the direction sought with a large enough effect; inconclusive means small, poorly fitted or top-dose-only effect, or another doubt; inactive means no such curve, though single readings can be large; an effect the other way counts as inactive or inconclusive. Potency means the concentration at half of the fitted maximal effect.
SMILES,HT1080 IDH1KD tx,SW480 rerep,KB-V1 cytotox,MCF10A rereplic,HT1080NT lethal,KB-3-1 cytotox
Cc1ccccc1SCC(=O)OCC(=O)NCCNC(=O)COC(=O)CSc1ccccc1C,3.7%,-282.8%,i,-1.0%,5.3%,i
Nc1ncnc(Sc2ccc(Cl)cc2)c1[N+](=O)[O-],-14.2%,-2.8%,i,?,-2.6%,i
CCCCOc1ccc(C(=O)NCC(=O)NC2CCCCC2)cc1,12.1%,-11.2%,?,-3.9%,-0.5%,i
CSc1ccc(CN2CCC(C)(Oc3cccc(F)c3)C2)cc1 (stereo unspecified),0.0%,·,i,·,-11.5%,i
CC(=O)c1ccc2c(c1)N(CCCN1CCN(CCO)CC1)c1ccccc1S2,·,?,·,20.0%,·,·
CCOc1ccc(CN2C(=O)c3ccccc3Sc3ccc(C(=O)NCCCN4CCOCC4)cc32)cc1,?,?,?,20.6µM*,?,18.4µM*!
COc1ccc(OCC(=O)NNc2c3ccccc3nc3ccccc23)cc1,?,-3.1%,4.61µM*,?,-27.6%,?
COc1cccc(-c2cnc3c(NC=O)cc(-c4ccccc4)cn23)c1,2.59µM*,·,7.31µM*,·,5.8µM*,5.17µM*
CCN(Cc1ccc(OC)c(F)c1)C(=O)CCl,16.4µM*,16.4µM*,?,?,18.4µM*,?
COc1cc2c(cc1NCc1ccccn1)oc1ccccc12,-10.7%,3.4%,i,23.1µM*,-12.1%,i
O=C(c1ccc(S(=O)(=O)N2CCOCC2)cc1)N1CCN(c2ccccn2)CC1,9.2%,-39.0%,i,1.46µM*,11.0%,i
COc1ccc(OC)c(CCNC(=O)C(C)n2nc(C)c3c(C)n(-c4ccccc4)nc3c2=O)c1 (stereo unspecified),-13.3%,9.6%,?,-0.2%,-1.2%,?
COC(=O)c1sc2cccc(F)c2c1S(=O)(=O)Nc1ccc(N(C)C)cc1,·,·,i,·,·,i
CCCSc1nnc(Sc2nnnn2-c2ccccc2)s1,23.1µM*,6.51µM*,13µM*,?,16.4µM*,5.17µM*
C=CCn1c(=S)[nH]c2cc(C(=O)N3CCN(c4ccccc4OC)CC3)ccc2c1=O,-3.8%,4.1%,i,11.7%,-12.8%,i
CNC(=O)c1cc(C(=O)c2ccc(Cl)cc2)c[nH]1,15.1%,7.9%,i,6.9%,20.0%,i
O=C(NC(NNc1ccc([N+](=O)[O-])cc1)(C(F)(F)F)C(F)(F)F)c1ccc(Cl)cc1,?,3.5%,i,14.6µM*,-15.9%,i
Fc1cccc(F)c1-n1c(CN2CCCCC2)csc1=S,?,14.6µM*,?,?,?,23.1µM*
O=C(CSc1nc(=O)n(CCCN2CCOCC2)c2c1CCC2)Nc1ccc([N+](=O)[O-])cc1,0.6%,7.6%,i,0.4%,-7.4%,i
COc1ccc(CCNc2nc(C)nc3c2oc2ccccc23)cc1OC,-18.5%,6.7%,16.4µM*,?,-9.6%,?
OC(c1cc(-c2cccc(Cl)c2)nc2ccccc12)C1CCCCN1 (stereo unspecified),2.91µM*,?,?,?,4.11µM*,i
Cc1ccc(C)c(S(=O)(=O)N2CCN(C(=O)Cc3c(F)cccc3Cl)CC2)c1,8.2%,-0.4%,7.31µM*,23.0%,6.7%,i
Cc1ccc(S(=O)(=O)NCCOc2cc(C)ccc2C)cc1,-8.2%,?,i,18.2%,-14.1%,i
O=C(NCC1CCCCC1)C1CCCN(C(=O)NC2CCCCC2)C1 (stereo unspecified),6.0%,-0.5%,4.11µM*,7.2%,?,?
CC1CCc2nc(NC(=O)CN3CCN(c4ccc(F)cc4)CC3)sc2C1 (stereo unspecified),6.1%,3.7%,i,15.8%,1.4%,i
Cc1ccc(CNC(=O)COC(=O)c2ccccc2OCC(=O)Nc2ccc(Br)cc2)cc1,-4.2%,·,·,·,-3.9%,·
